Source: PubChem BioAssay (NCI)
This is part of a sample that, as a whole, favours compounds with a hit. Of some 83,000 tested, about 20% had one in any assay.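 The test compound was applied at a single concentration to cells in 96-well plates for 48 hours, and percent growth was recorded.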 The source made the active and inactive calls. The calls were made as follows: active = growth percent below 10; inactive = the rest.

These compounds were tested on HOP-92 NSCLC (assay: NCI-60 one-dose screen, 48 h (100 = growth as untreated, 0 = no growth, -100 = all killed)). Details: 10 µM unless noted.
Cc1ccc(C2CC(c3nc(-c4ccc(Cl)cc4)oc3C)=NN2C(=O)c2ccncc2)cc1 (stereo not given) was tested, and the growth was 80% (inactive).
With CSc1nc(C)c([N+](=O)[O-])c(N)n1 the growth was 89.3% (inactive).
In the case of [2H]C([2H])([2H])Oc1ccc(F)cc1/C=C/C(=O)/C=C(O)/C=C/c1cc(F)ccc1OC([2H])([2H])[2H], the growth is reported as 99.3% (inactive).
In the case of COc1ccc(-c2nc3c(N)c(CO)cnc3s2)cc1, the growth is reported as 77% (inactive).
For O=S(=O)(NCCNc1nccc(-c2c(-c3ccc(F)c(O)c3)nc3sccn23)n1)c1ccc(F)cc1, the growth was 33.6% (inactive).
With CCOC(=O)c1cnc2c(N=Nc3ccc(OC)cc3)c(N)nn2c1N the growth was 113% (inactive).
In the case of COc1ccc(-c2nn(-c3ccccc3)cc2/C=C/C(=O)NNC(=O)Nc2ccc(C)cc2)cc1, the growth is reported as 102% (inactive).
In the case of Oc1ccc(/C=C/c2ccc(O)cc2)cc1, the growth is reported as 73.2% (inactive).
With O=[N+]([O-])c1ccc(-c2cn3nc(-c4c[nH]c5ccccc45)sc3n2)cc1 the growth was 102% (inactive).
In the case of Oc1c(CN2CCOCC2)cc(COCc2ccccc2)c2cccnc12, the growth is reported as 62.4% (inactive).
CCOC(=O)CC1CSC(Nc2ccccc2)=N1 (stereo not given) was tested, and the growth was 120% (inactive).
For CCc1n(Cc2ccc3ccccc3n2)cc[n+]1Cc1ccc2ccccc2n1, the growth was -11.9% (active).
For O=P(O)(O)OCC1OC(n2cnc3c(NCc4ccco4)ncnc32)C(O)C1O (stereo not given), the growth was -7.22% (active).
In the case of COc1ccc(C2=CC(c3cc(OC)c(OC)c(OC)c3)n3ncnc3N2)cc1 (stereo not given), the growth is reported as 27% (inactive).
For C/C=C(\C)C(=O)N[C@H]1C(O)C[C@]2(C)C3CC[C@@]4(C)C(CC[C@@H]4C(C)N(C)C)C3CCC2C1O (stereo not given in full), the growth was 46.6% (inactive).
